Source: PubChem BioAssay
Hits are enriched below; roughly 2% of the tested compounds scored in any of these assays.
TLR9-MyD88 inh: inhibitors of human TLR9-MyD88 binding. Q9NR96+Q99836. inhibition, % at 4.98 µM. CHO BLA complementation TLR9-MyD88, CCF4 FRET ratio. 340,000 tested, 0.21% active. AID 504734;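 active = inhibition above the mean over all tested compounds plus 3 SD, cut at about 21% in these data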;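 note: 0% = DMSO only wells and 100% = clavulanate BLA inhibitor control wells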
ABHD5-PLIN5 inh: ABHD5-PLIN5 protein interaction inhibition. Q00G26+Q8WTS1. Split G. princeps luciferase complementation, luminescence, 4 h. inhibition, % at 4 µM. 360,000 tested, 0.78% active. AID 602281;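 active = inhibition above the mean inhibition across every tested compound plus 3 SD, cut at about 22% in these data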;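 note: 0% = DMSO only wells and the 100% control is not disclosed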
TLR4-MyD88 BLA: TLR4-MyD88 interaction inhibition in cells. HeLa CL3-4 TLR4/MyD88 BLA complementation, FRET ratio. 200,000 tested, 0.18% active. AID 861. inhibition, % at 8.4 µM; in the data active = inhibition above about 25%;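 note: 0% = vehicle and 100% = reference inhibitor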
B2AR ag: human beta-2 adrenergic receptor agonism by FAP; 340,000 tested, 0.43% active; P07550; AID 504454; Am2.2-beta2AR cells, FAP receptor internalization, flow cytometry; response, % (no concentration beside the values);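 active = response above a set limit, near 3 SD of response in nonfluorescent compounds, cut at about 42% in these data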
NOD2-RIPK2 inh: inhibitors of human NOD2-RIPK2 interaction | O43353 | CHO BLA complementation NOD2-RIPK2, CCF4 ratio | inhibition, % at 4.98 µM | 360,000 tested, 0.38% active | AID 624267; in the data active = inhibition above about 21%;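 note: 0% = vehicle only and 100% = reference blocker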
Exocytosis inh: blocks lytic granule exocytosis | TALL-104 LAMP-1 surface exposure, flow cytometry; cells stimulated with thapsigargin and PMA | inhibition, % at 10 µM | 360,000 tested, 0.66% active;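 active = inhibition above about 55%, limit read from the data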
Granule exo CP1: blocks lytic granule exocytosis; shares compounds with Exocytosis inh; inhibition, % at 10 µM; AID 651954; TALL-104 cells, LAMP-1 externalization, flow cytometry; stimulated with PMA plus thapsigargin; 1,500 tested, 11% active; in the data active = inhibition above about 60%;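 note: 0% = stimulated vehicle wells and 100% = unstimulated wells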
Active calls of the source: *; nt = not tested or not shown.

SMILES | TLR9-MyD88 inh | ABHD5-PLIN5 inh | TLR4-MyD88 BLA | B2AR ag | NOD2-RIPK2 inh | Exocytosis inh | Granule exo CP1
C#CCN(C[C@@H]1[C@@H](OC(=O)NCc2ccc(OC)c(OC)c2)[C@@H](OC(=O)NCc2ccc(OC)c(OC)c2)Cn2c(=O)n(CCCCCC)c(=O)n21)S(=O)(=O)c1ccc(C)cc1 | -3 | -4 | nt | nt | 2 | 0 | nt
CCC(C)(O)C(=O)N[C@H]1CCCN1C(=O)/C=C/c1ccccc1 (some centres not stated) | -15 | -1 | nt | -6 | -6 | 59* | -3
COCCn1c(SCC(=O)c2ccccc2)nc2ccccc2c1=O | nt | -6 | -3 | -4 | -6 | -1 | nt
O=C(c1ccccc1Cl)N1CCN(c2ccccn2)CC1 | -3 | -2 | 14 | 1 | -2 | 1 | nt
CCOC(=O)C1c2cccc(O)c2CCN1C(C)=O (configuration not stated) | -2 | 2 | nt | nt | -4 | 114* | -13
Fc1cccc(CCN2CCNC[C@@H]2CC2CCCCC2)c1 | 3 | 5 | nt | 24 | 10 | 62* | -11
OCc1ccccc1OCCCN1CCC(Cc2ccccc2)CC1 | -7 | -1 | nt | 1 | -11 | 69* | -11
Cn1cc(Cc2ccccc2)c(=O)c(Cc2ccccc2)c1 | -1 | 3 | nt | -1 | 2 | -4 | nt
COc1ccccc1C(CNC(=O)CNC(=O)c1cccc(Cl)c1)N1CCCC1 (configuration not stated) | 4 | -6 | nt | -1 | -11 | 10 | nt
CCc1cc2ccc(C)cc2nc1SCC(=O)NC1CCCC1 | -10 | -2 | nt | 5 | 8 | 82* | -12
Cc1ccc(NS(=O)(=O)c2ccccc2[N+](=O)[O-])cc1S(=O)(=O)N1CCCCC1 | -5 | -7 | nt | -1 | -9 | 7 | nt
COC(=O)C[C@@H]1C=C[C@@H](NC(C)=O)[C@@H](CO)O1 | nt | -2 | nt | nt | -3 | -1 | nt
COc1ccc(Cc2nnc(NC(=O)C3CCN(C(=O)c4ccco4)CC3)s2)cc1 | 9 | 3 | nt | -4 | 5 | 57* | -13
COc1cc(C(C)=O)ccc1OCCCN1CCC(Cc2ccccc2)CC1 | 1 | 7 | nt | -9 | 8 | 64* | -10
NC(CCc1ccccc1)c1csc(NC(=O)Nc2cccc(Cl)c2)n1 (configuration not stated) | nt | -12 | nt | nt | 12 | 57* | 10
Cc1cc(OC(C)C(=O)NC2CC(C)(C)NC(C)(C)C2)c2c(C)c(C)c(=O)oc2c1 (configuration not stated) | -7 | 8 | nt | nt | -3 | 2 | nt
CCOC(=O)c1c(CSc2ccccc2)oc2cc(Br)c(O)c(CN(C)C)c12 | 1 | 10 | nt | -7 | -4 | 4 | nt
CC1(C(=O)Nc2ccc3c(c2)OCCO3)CN(S(C)(=O)=O)CC(=O)N1CCCN1CCOCC1 (configuration not stated) | nt | 3 | nt | nt | 2 | -4 | nt
O=C(N/N=C/c1ccc(-c2cccc([N+](=O)[O-])c2)o1)[C@H]1C[C@@H]1c1ccccc1 | -4 | -2 | -15 | -1 | -6 | -1 | nt
CN(Cc1ccc2ccccc2c1)C(=O)c1ccc(C(F)(F)F)cc1 | -17 | -13 | nt | -9 | -5 | 60* | -11
C=CC[n+]1c(/C=C2\C=Cc3cc(C)ccc3N2CC)ccc2ccccc21 | -9 | 14 | 8 | -909 | -4 | 40 | nt
COc1ccccc1N(C)S(=O)(=O)c1ccc(Cl)c(C(=O)OCc2c(C)noc2C)c1 | -11 | -1 | 5 | -3 | -7 | 76* | 24
O=C(COC(=O)c1c(F)cccc1F)NC(=O)NCc1ccccc1 | 4 | 5 | nt | nt | 1 | -21 | nt
O=C(Nc1ccccc1)c1cc(C2CCCN(C(=O)c3cccs3)C2)on1 (configuration not stated) | nt | -8 | nt | nt | -2 | 3 | nt
COc1ccccc1C(=O)Nc1ccccc1SC(=O)c1ccccc1OC | 3 | -50 | nt | 39 | 18 | 91* | 33
SMILES | TLR9-MyD88 inh | ABHD5-PLIN5 inh | TLR4-MyD88 BLA | B2AR ag | NOD2-RIPK2 inh | Exocytosis inh | Granule exo CP1
CSc1ccc(CN2CCC2(C)C(=O)NCc2cccc(C(F)(F)F)c2)cc1 (configuration not stated) | nt | -1 | nt | nt | -21 | 0 | nt
CCOc1ccc(-c2cnc(NCc3cccc4ccccc34)n2CCOC)cc1 | -2 | 7 | nt | 13 | -3 | 111* | 1
COc1ccc(CN(C)C(=O)c2ccc(Oc3ccccc3)cc2)cc1F | 7 | 1 | nt | -13 | -7 | 67* | -4
CCN(CC)CCN1CCN(c2cncc(-c3ccc4ccccc4c3)n2)CC1 | nt | -2 | nt | nt | -6 | 16 | nt
COc1ccccc1OCCCCn1ncc2ccc(OC)c(OC)c2c1=O | 11 | 2 | nt | 3 | -9 | 78* | -12
Fc1ccc(-c2cc3nc(-c4ccccc4)cc(N4CCN(CCN5CCOCC5)CC4)n3n2)cc1 | 5 | 17 | 13 | 1 | -7 | 73* | 38
COC(=O)[C@@H]1C[C@@]2(O)[C@H](O)[C@H](O)[C@H](O)C[C@H]2N1Cc1cccc2ccccc12 | 1 | 0 | nt | 0 | -11 | 70* | -4
COc1cccc(-c2nc3nc(C)cc(C)n3c2NCc2ccccc2)c1 | nt | 10 | nt | nt | -3 | -3 | nt
CCc1ccc(CN(C)CC(=O)Nc2ccc(S(=O)(=O)N3CCOCC3)cc2)cc1 | -3 | -2 | nt | 3 | 2 | 0 | nt
CCOC(=O)c1cc(C(=O)c2cccs2)n2ccc(C(C)=O)cc12 | 0 | 1 | 5 | -11 | -5 | 97* | -2
Cc1ccccc1NC(=O)CN1C(=O)NC2(CCc3ccccc32)C1=O (configuration not stated) | -8 | -3 | nt | -2 | 0 | 18 | nt
Cc1ccc(C(=O)NCCN2CCOCC2)c(Cl)c1 | 4 | -4 | nt | 10 | -4 | 56* | -13
O=C(c1ccco1)N(CCC(c1ccccc1)c1ccco1)Cc1ccc(F)cc1 (configuration not stated) | -2 | 9 | 8 | 24 | -7 | 59* | -11
CC(CC(=O)c1ccc(F)cc1)N1CCN(c2ccccc2)CC1 (configuration not stated) | -5 | 0 | nt | -2 | -2 | 5 | nt
Cc1cc2c(cc1C)CSC(c1c(O)ccc3ccccc13)SC2 | 11 | -5 | 0 | 18 | -8 | 76* | 11
CCOc1ccc(N(CC(=O)NC2CCCCCC2)S(=O)(=O)c2ccccc2)cc1 | 0 | -1 | nt | 3 | -17 | 1 | nt
Brc1cc2c(cc1C1OCCCO1)OCO2 | -1 | 2 | nt | 1 | 1 | 7 | nt
COc1ccc(S(=O)(=O)N2CCOCC2)cc1NC(=O)C1CC(=O)N(c2ccc3c(c2)OCCO3)C1 (configuration not stated) | -5 | -4 | nt | nt | 4 | -8 | nt
C=CCSc1nc2c(C(=O)OCC)nnn2c2ccccc12 | 8 | 10 | nt | 10 | -14 | 81* | 0
NS(=O)(=O)c1cccc(NC(=O)c2cccc(Oc3ccccc3)c2)c1 | 0 | -4 | nt | -7 | 3 | 36 | nt
CN=c1scc(-c2ccccc2F)n1/N=C/c1ccc[nH]1 | 6 | 8 | 0 | 2 | 4 | 0 | nt
